Data from the supplement of paper PMC10849652.
Of roughly 8,800 targets only a part is listed; those with a hit were picked by preference. About 0.5% of all pairs of compound and target were hits.

Compound: CNc1nc(-c2ccc3c(N)n[nH]c3c2)cc(N2C[C@@H](C(=O)NC3CCCCC3)CC[C@H]2C)n1
Assay: log2 fold change, soluble protein after heating vs DMSO (PISA); higher = thermal stabilisation; K562 lysate, 10 uM; active = over 0.2 and 3.5 SD of the protein, either way, in both replicates (recomputed)
Outline: (§1)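 K562 pellets were dounce-homogenised in PBS pH 7.4 containing 1 mM MgCl2, and the crude extract, at 1 mg/mL protein, was exposed to 10 μM compound for 30 min. Aliquots were heated for 3 min across 48°C-58°C, pooled, brought to 0.5% NP-40 at 4°C and spun at 21,000xg for 90 min, with the supernatant taken as soluble protein. TMTpro 16plex LC-MS/MS with equalised channel sums quantified that protein. Values are log-two fold changes in thermal stability relative to solvent controls, taken from duplicates.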

Sequence of UniProt P27348 (P27348 whole entry, looked up): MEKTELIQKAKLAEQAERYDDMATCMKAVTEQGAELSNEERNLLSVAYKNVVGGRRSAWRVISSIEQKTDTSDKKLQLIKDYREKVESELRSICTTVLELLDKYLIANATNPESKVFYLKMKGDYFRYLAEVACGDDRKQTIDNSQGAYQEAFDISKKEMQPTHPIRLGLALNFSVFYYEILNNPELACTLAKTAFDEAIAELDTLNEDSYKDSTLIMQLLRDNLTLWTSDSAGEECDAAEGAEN
Sequence of UniProt Q9H269 (Q9H269 whole entry, looked up): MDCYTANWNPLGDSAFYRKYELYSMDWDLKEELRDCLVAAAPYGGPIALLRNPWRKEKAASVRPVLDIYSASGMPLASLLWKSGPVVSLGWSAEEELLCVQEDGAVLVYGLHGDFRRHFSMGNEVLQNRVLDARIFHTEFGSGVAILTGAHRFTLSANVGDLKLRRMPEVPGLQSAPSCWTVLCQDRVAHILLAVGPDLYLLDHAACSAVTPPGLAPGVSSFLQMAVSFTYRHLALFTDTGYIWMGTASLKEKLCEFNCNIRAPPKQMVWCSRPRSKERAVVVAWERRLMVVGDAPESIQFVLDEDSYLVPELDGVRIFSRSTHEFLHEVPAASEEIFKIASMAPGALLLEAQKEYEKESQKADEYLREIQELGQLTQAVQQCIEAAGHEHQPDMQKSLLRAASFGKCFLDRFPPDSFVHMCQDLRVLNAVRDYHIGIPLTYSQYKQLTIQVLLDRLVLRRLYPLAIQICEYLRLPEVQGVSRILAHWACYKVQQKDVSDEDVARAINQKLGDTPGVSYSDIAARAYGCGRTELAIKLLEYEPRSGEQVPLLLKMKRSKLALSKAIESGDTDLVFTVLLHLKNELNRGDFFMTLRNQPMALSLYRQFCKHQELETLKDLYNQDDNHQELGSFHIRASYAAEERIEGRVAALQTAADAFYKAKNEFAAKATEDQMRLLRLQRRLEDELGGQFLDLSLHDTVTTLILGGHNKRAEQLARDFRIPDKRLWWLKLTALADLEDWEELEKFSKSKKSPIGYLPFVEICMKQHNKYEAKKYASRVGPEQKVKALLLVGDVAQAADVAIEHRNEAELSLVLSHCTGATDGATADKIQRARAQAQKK
Sequence of UniProt Q9H270 (Q9H270 whole entry, looked up): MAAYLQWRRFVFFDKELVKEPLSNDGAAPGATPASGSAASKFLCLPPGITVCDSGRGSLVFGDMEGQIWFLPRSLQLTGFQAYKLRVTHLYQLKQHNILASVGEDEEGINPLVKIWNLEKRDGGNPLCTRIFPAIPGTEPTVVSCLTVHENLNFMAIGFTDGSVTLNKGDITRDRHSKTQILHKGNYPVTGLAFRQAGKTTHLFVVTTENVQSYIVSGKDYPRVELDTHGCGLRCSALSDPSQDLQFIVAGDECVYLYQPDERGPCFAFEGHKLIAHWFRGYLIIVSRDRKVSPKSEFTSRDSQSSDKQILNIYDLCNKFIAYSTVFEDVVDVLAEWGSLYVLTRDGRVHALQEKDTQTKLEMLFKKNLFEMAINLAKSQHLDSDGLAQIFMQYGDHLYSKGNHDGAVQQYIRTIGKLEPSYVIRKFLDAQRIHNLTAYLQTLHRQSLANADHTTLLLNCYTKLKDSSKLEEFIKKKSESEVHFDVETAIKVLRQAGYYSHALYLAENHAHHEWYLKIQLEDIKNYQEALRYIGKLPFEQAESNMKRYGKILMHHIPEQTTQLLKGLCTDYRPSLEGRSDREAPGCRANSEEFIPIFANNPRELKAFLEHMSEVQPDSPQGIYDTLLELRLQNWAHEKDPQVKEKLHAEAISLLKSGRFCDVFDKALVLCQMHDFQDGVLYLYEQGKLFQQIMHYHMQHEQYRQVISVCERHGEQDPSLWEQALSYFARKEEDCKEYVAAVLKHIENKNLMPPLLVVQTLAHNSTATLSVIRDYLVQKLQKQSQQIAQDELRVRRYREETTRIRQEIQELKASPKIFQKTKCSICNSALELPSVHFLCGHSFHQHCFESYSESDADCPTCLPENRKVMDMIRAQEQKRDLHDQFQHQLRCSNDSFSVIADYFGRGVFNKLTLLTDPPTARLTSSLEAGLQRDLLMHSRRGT
Sequence of UniProt Q86WB0 (Q86WB0 whole entry, looked up): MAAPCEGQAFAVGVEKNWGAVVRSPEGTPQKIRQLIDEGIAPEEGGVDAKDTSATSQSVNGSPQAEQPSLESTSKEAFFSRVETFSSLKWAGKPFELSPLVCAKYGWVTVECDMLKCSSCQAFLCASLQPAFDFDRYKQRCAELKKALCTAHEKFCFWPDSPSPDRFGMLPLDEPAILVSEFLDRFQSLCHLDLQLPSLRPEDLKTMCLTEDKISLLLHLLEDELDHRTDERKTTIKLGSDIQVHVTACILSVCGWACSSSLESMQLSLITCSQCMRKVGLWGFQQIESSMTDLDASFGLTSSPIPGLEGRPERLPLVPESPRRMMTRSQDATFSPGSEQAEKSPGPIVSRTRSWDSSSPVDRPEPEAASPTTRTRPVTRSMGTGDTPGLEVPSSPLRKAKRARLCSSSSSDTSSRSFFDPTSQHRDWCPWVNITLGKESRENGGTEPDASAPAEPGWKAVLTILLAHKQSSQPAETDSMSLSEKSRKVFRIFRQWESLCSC
Sequence of UniProt Q96S55 (Q96S55 whole entry, looked up): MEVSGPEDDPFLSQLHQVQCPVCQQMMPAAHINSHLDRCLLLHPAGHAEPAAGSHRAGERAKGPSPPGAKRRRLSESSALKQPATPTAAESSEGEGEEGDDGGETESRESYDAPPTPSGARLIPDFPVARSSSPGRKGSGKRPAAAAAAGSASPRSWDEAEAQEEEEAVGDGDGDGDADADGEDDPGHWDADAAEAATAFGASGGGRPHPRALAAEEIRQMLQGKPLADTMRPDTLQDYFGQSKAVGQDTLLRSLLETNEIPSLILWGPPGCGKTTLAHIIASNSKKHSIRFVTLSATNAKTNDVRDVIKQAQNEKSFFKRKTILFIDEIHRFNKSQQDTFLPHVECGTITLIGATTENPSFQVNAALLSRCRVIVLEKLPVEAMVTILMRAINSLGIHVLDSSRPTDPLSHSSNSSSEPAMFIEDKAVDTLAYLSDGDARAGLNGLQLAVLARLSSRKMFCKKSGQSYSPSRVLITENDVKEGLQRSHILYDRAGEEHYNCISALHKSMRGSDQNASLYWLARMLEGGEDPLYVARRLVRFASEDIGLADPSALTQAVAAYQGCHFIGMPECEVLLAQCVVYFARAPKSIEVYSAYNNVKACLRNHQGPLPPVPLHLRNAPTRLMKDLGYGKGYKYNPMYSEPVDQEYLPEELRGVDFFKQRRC
Sequence of UniProt P26640 (P26640 whole entry, looked up): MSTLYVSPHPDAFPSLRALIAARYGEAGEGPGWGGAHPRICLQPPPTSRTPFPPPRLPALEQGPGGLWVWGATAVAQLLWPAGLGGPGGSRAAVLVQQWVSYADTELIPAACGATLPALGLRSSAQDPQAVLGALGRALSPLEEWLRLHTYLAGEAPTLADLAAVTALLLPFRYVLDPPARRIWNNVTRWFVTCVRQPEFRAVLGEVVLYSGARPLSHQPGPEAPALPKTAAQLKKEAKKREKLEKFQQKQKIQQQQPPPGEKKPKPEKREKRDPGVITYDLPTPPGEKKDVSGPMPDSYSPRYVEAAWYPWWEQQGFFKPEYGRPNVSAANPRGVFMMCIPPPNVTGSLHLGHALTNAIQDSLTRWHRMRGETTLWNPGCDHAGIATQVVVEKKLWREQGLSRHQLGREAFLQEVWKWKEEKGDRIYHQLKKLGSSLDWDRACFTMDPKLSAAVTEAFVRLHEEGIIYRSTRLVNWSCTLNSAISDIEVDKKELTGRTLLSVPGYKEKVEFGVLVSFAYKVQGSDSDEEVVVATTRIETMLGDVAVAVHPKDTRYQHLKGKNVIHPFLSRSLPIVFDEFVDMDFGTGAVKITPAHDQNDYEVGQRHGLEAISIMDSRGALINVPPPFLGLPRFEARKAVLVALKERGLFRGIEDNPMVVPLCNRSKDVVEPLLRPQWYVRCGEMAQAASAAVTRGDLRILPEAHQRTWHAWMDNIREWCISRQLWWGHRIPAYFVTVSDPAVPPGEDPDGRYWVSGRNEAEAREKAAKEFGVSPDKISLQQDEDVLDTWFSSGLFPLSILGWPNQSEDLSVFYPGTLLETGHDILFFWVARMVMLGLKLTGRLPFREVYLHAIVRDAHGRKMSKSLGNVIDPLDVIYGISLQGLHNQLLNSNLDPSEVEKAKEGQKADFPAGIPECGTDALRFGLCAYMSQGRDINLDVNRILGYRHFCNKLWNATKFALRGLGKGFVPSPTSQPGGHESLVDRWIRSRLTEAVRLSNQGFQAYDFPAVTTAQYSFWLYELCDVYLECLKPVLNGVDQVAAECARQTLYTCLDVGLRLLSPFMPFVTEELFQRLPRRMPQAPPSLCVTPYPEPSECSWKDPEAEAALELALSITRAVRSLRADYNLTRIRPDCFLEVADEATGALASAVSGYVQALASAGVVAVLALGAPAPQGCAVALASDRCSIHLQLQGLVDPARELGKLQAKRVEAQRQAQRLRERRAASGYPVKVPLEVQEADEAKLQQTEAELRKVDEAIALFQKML
Sequence of UniProt Q9Y5J1 (Q9Y5J1 whole entry, looked up): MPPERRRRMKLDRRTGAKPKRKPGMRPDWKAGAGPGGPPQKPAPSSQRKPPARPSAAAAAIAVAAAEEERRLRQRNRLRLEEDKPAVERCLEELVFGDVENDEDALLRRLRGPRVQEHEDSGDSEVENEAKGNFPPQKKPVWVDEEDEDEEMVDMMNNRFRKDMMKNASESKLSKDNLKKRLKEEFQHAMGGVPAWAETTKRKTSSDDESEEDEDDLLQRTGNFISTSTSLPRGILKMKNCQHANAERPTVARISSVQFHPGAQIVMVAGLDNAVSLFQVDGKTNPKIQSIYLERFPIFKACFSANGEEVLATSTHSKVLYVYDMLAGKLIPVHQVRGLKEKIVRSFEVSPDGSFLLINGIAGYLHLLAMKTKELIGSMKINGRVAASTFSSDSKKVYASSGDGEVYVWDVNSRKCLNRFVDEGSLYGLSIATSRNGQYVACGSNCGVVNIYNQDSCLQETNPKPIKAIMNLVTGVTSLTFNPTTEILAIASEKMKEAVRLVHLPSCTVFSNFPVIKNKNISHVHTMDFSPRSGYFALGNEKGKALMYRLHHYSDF

log2 fold change, inactive:
WDR62 isoform 4 (UniProt O43379) 0.048, XPO6 (UniProt Q96QU8) -0.05, VPS35L (UniProt Q7Z3J2) -0.013, YEATS4 (UniProt O95619) -0.054, YWHAQ (UniProt P27348) 0.023, VRK1 (UniProt Q99986) 0.017, ZC3HC1 (UniProt Q86WB0) 0.034, USP3 (UniProt Q9Y6I4) -0.024, VPS11 (UniProt Q9H270) -0.026, VPS16 (UniProt Q9H269) 0, WDR20 isoform 7 (UniProt Q8TBZ3) -0.13, VAV3 isoform 4 (UniProt Q9UKW4) 0.053, WRNIP1 (UniProt Q96S55) -0.044, UNC13D (UniProt Q70J99) -0.035, VARS (UniProt P26640) -0.008, UTP18 (UniProt Q9Y5J1) -0.049

Compound: COC(=O)N[C@@H](C)CNc1nccc(-c2cn(C(C)C)nc2-c2cc(Cl)cc(NS(C)(=O)=O)c2F)n1 [encorafenib]
Assay: as above
Outline: as §1

log2 fold change, inactive:
YES1 (UniProt P07947) -0.009, XAB2 (UniProt Q9HCS7) -0.045, VCPIP1 (UniProt Q96JH7) 0.005, ZC3H13 (UniProt Q5T200) -0.069, ZNF609 (UniProt O15014) 0.002, ZC3H11A (UniProt O75152) 0.045, VPS28 (UniProt Q9UK41) 0.046, ZMYM4 (UniProt Q5VZL5) 0.063, ZNF217 (UniProt O75362) -0.06, YDJC (UniProt A8MPS7) -0.025, XPNPEP1 isoform 3 (UniProt Q9NQW7) 0.001, USP9X (UniProt Q93008) 0.007, UQCRC2 (UniProt P22695) -0.001, WRB (UniProt O00258) -0.067, ZBTB33 (UniProt Q86T24) 0.018, WDR62 isoform 4 (UniProt O43379) 0.054, XPO6 (UniProt Q96QU8) -0.006, VPS35L (UniProt Q7Z3J2) 0.014, YEATS4 (UniProt O95619) -0.004, YWHAQ (UniProt P27348) -0.025, VRK1 (UniProt Q99986) -0.027, ZC3HC1 (UniProt Q86WB0) -0.001, USP3 (UniProt Q9Y6I4) 0.03, VPS11 (UniProt Q9H270) 0.016, VPS16 (UniProt Q9H269) 0.049, WDR20 isoform 7 (UniProt Q8TBZ3) 0.078, VAV3 isoform 4 (UniProt Q9UKW4) 0, WRNIP1 (UniProt Q96S55) 0.024, UNC13D (UniProt Q70J99) 0.059, VARS (UniProt P26640) -0.008, UTP18 (UniProt Q9Y5J1) -0.028
